PubChem BioAssay (Tox21)
“And” between values parts separate entries of the source, which are not always exact repeats. Equal values may be shown once. Records with an inconclusive call do not appear. Entries that show only a call come without a potency. The source holds several records for some structures; these can differ, active in one and inactive in another. The source made the active and inactive calls. Unless noted, calls come from the whole dose curve; as a rule, active = well fitted curve in the direction sought with a large enough effect in the repeat runs; inconclusive = weak or mixed curves; inactive = no such curve, though single readings can be large; an effect the other way counts as inactive or inconclusive.

Tests used:
[1] = qHTS assay to identify small molecule agonists of the estrogen receptor alpha (ER-alpha) signaling pathway in the presence of an antagonist - cell viability counter screen (AID 1259386); settings: VM7Luc4E2 viability, CellTiter-Fluor fluorescence, 22 h; series mostly up to 92.4 µM;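 note: cells exposed to compounds for 22 h at 37 °C before the viability read; nearly all actives have a fitted effect of over 30% in size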; note: potency is the fitted concentration of half-maximal effect
Method in brief: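 Cells are starved of estrogens for 5 days in charcoal-stripped serum, seeded for 24hr and co-treated with ICI-182,780 (10.0nM final) and test compounds. After 22hr at 37C, viability is read as CellTiter-Fluor fluorescence.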

[2] = target: Progesterone receptor (Homo sapiens) (UniProt P06401); test: qHTS assay to identify small molecule antagonists of the progesterone receptor (PR) signaling pathway (AID 1346795; active = well fitted inhibition curve with a large enough effect in the signal ratio in the repeat runs, not every such curve was filed as active; the % refers to the signal ratio; note: potency is the fitted concentration of half-maximal effect); settings: PR-UAS-bla HEK293T, beta-lactamase FRET ratio, 16 h; series mostly up to 92.4 µM
Method in brief: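 Beta-lactamase reporter, HEK293T PR-UAS-bla line; 2% charcoal-stripped FBS; 6 hr pre-incubation, 37C/5% CO2. Compound + R5020 1 nM final, 16 hr. LiveBLAzer B/G FRET substrate, 2 hr RT; fluorescence intensity read.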

[3] = qHTS assay to identify small molecule agonists of the progesterone receptor (PR) signaling pathway - cell viability counter screen (AID 1346799; calls by dose curve; note: nearly all actives have a fitted effect of over 45% in size; note: potency is the fitted concentration of half-maximal effect); settings: PR-UAS-bla HEK293T viability, CellTiter-Glo luminescence, 16 h; series mostly up to 92.4 µM
Method in brief: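 HEK293T PR-UAS-bla, 3,000 cells/well, 2% charcoal-stripped FBS; 6 h settle, compound 16 h at 37C/5% CO2; LiveBLAzer 2 h RT, then CellTiter-Glo 30 min RT, luminescence read.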

[4] = qHTS assay to identify small molecule agonists of the TGF-beta/Smad signaling pathway (AID 1346859; active = well fitted activation curve with a large enough effect in the signal ratio in the repeat runs, not every such curve was filed as active; the % refers to the signal ratio; note: potency is the fitted concentration of half-maximal effect); settings: SBE-bla HEK293T, TGF-beta/Smad beta-lactamase reporter, 5 h; series mostly up to 76.8 µM
Method in brief: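 Read-out: fluorescence at 460 and 530 nm (405 nm excitation) after a 2 hr room-temperature incubation with beta-lactamase FRET substrate. SBE-bla HEK 293T cells had been treated with test compounds for 5 hr at 37 C.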

[5] = target: Thyrotropin-releasing hormone receptor (Homo sapiens) (UniProt P34981); test: qHTS assay to identify small molecule agonists of the thyrotropin-releasing hormone receptor (TRHR) signaling pathway (AID 1346891; calls by dose curve;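 note: HEK293 cells expressing TRHR with calcium dye readout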); settings: TRHR-HEK293 calcium fluorescence, agonist mode; series mostly up to 57.6 µM
Method in brief: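 HEK293/TRHR cells, 1500 per well, 18 h 37 °C; Ca dye 2 h 37 °C; pin-tool compound addition (agonist mode); kinetic fluorescence 3 min, 1 s reads; 15 concentrations, triplicate.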

[6] = target: Progesterone receptor (Homo sapiens) (UniProt P06401); test: qHTS assay to identify small molecule agonists of the progesterone receptor (PR) signaling pathway (AID 1346784; calls by dose curve; note: nearly all actives have a fitted effect of over 30% in size; note: potency is the fitted concentration of half-maximal effect); settings: PR-UAS-bla HEK293T, beta-lactamase FRET ratio, 16 h; series mostly up to 92.4 µM
Method in brief: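 HEK 293T PR-UAS-bla reporter cells, 2% charcoal-stripped FBS; 6 hr settle at 37C/5% CO2, compound (DMSO) 16 hr, LiveBLAzer B/G FRET substrate 2 hr RT, fluorescence intensity read.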

[7] = qHTS assay to identify small molecule antagonists of the TGF-beta/Smad signaling pathway - cell viability counter screen (AID 1346824); settings: SBE-bla HEK293T viability, CellTiter-Glo luminescence; series mostly up to 76.8 µM; note: nearly all actives have a fitted effect of over 50% in size; note: potency is the fitted concentration of half-maximal effect
Method in brief: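 SBE-bla HEK 293T cells, incubated overnight, then compound plus 0.25 ng/mL TGF-beta1 (stock added) for 5 hr at 37 C. Viability was read in the same wells by CellTiter-Glo luminescence after 30 min at room temperature.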

[8] = qHTS assay to identify small molecule agonists of the TGF-beta/Smad signaling pathway - cell viability counter screen (AID 1346829); settings: SBE-bla HEK293T viability, CellTiter-Glo luminescence, 5 h; series mostly up to 76.8 µM; note: nearly all actives have a fitted effect of over 45% in size; note: potency is the fitted concentration of half-maximal effect
Method in brief: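 Luminescence from CellTiter-Glo, read after a 30 min room-temperature incubation, gives cell viability of SBE-bla HEK 293T cells treated 5 hr with compounds at 37 C.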

[9] = target: Thyrotropin-releasing hormone receptor (Homo sapiens) (UniProt P34981); test: qHTS assay to identify small molecule antagonists of the thyrotropin-releasing hormone receptor (TRHR) signaling pathway (AID 1346877; active = well fitted inhibition curve with a large enough effect in the repeat runs, not every such curve was filed as active); settings: TRHR-HEK293, TRH-induced calcium fluorescence, antagonist mode; series mostly up to 51.3 µM
Method in brief: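 Cells (TRHR-HEK293) are plated and kept 18 h at 37 °C/5% CO2. A calcium-sensitive dye is added for 2 h, compound follows for 5 min at room temperature, and TRH is then given at 1 nM final.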

[10] = qHTS assay to identify small molecule antagonists of the progesterone receptor (PR) signaling pathway - cell viability counter screen (AID 1346798); settings: PR-UAS-bla HEK293T viability, CellTiter-Glo luminescence, 16 h; series mostly up to 92.4 µM; note: nearly all actives have a fitted effect of over 50% in size; note: potency is the fitted concentration of half-maximal effect
Method in brief: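 Luminescence readout (CellTiter-Glo, 30 min, RT) of viability in PR-UAS-bla HEK293T cells exposed to compound and R5020 agonist for 16 hr at 37C, 5% CO2; run in the same wells as the beta-lactamase reporter read.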

Sequence of Thyrotropin-releasing hormone receptor (Homo sapiens) (P34981 whole entry, looked up): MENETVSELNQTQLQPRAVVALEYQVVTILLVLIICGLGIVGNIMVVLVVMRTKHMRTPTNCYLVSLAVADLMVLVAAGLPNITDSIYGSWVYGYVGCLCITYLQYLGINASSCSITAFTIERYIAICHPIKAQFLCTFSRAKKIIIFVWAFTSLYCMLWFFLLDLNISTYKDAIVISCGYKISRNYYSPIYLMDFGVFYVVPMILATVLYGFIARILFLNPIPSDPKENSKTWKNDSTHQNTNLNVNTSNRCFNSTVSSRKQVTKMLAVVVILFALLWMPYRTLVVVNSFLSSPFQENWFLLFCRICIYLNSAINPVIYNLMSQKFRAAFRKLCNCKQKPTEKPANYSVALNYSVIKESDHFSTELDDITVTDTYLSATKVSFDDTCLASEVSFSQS
Sequence of Progesterone receptor (Homo sapiens) (P06401 whole entry, looked up): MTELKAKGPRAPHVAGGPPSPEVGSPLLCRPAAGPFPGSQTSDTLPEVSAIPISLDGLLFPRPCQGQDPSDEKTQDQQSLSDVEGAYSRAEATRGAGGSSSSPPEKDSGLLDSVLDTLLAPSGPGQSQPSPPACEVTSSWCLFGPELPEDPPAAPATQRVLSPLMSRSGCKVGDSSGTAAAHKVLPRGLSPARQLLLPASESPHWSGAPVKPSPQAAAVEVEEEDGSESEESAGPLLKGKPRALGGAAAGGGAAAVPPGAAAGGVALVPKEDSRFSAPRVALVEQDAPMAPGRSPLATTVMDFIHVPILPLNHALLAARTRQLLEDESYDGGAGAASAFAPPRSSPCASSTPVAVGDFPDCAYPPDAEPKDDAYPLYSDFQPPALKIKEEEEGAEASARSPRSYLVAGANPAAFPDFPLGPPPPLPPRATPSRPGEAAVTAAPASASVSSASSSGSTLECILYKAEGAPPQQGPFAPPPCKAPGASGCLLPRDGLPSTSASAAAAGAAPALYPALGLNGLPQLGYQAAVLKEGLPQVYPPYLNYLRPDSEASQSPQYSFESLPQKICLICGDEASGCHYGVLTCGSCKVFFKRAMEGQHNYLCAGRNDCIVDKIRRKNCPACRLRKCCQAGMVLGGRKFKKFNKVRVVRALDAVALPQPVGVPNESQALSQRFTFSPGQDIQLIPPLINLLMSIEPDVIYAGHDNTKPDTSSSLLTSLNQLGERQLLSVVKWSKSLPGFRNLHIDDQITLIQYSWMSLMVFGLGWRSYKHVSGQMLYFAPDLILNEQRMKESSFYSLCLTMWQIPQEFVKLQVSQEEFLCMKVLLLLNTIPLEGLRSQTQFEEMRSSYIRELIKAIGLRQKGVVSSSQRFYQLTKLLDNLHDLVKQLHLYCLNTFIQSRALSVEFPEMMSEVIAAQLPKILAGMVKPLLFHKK

For `CN(C)C(=O)C1(N2CCCCC2)CCN(CC[C@@]2(c3ccc(Cl)c(Cl)c3)CN(C(=O)c3ccccc3)CCO2)CC1`, the Potency [1] was 57.1 µM (active), the Potency [2] was 50.9 µM (active) and the Potency [3] was 20.3 µM (active). For the same compound, the Potency [4] was “inactive” and the Potency [5] was “inactive”.
In the case of `Cc1cccc(CN2CCN(C(c3ccccc3)c3ccc(Cl)cc3)CC2)c1` (stereo not drawn), the Potency [1] is reported as “inactive”, the Potency [6] is reported as “inactive” and the Potency [7] is reported as “inactive”. For the same compound, the Potency [8] was “inactive”, the Potency [4] was “inactive” and the Potency [9] was “inactive”. For the same compound, the Potency [5] was “inactive”.
In the case of `C=CC(=O)OCC(CO)(COCC(COC(=O)C=C)(COC(=O)C=C)COC(=O)C=C)COC(=O)C=C`, the Potency [1] is reported as 10.7 µM (active), the Potency [2] is reported as 6.04 µM (active) and the Potency [10] is reported as 15.2 µM (active). The Potency [3] was 15.2 µM (active), the Potency [7] was 48.4 µM (active) and the Potency [8] was 21.6 µM (active). The Potency [4] was “inactive”.
With `Clc1ccccc1C(c1ccccc1)(c1ccccc1)n1ccnc1` the Potency [1] was 54.5 µM (active) and inactive, the Potency [2] was 9.44 µM (active) and the Potency [10] was 5.45 µM (active) and 29.8 µM (active). For the same compound, the Potency [8] was 34.7 µM (active) and inactive, the Potency [9] was “inactive” and the Potency [5] was “inactive”.
With `CSc1ccc2c(c1)C(N1CCN(C)CC1)Cc1ccccc1S2` (stereo not drawn) the Potency [1] was “inactive”, the Potency [2] was 26.6 µM (active) and the Potency [10] was 26.6 µM (active). The Potency [3] was 33.5 µM (active), the Potency [7] was “inactive” and the Potency [4] was “inactive”. For the same compound, the Potency [9] was “inactive” and the Potency [5] was “inactive”.
With `C/C(=C(/OCCOc1ccc(Cl)cc1)c1ccc(Cl)cc1Cl)n1ccnc1` the Potency [1] was “inactive”, the Potency [2] was 8.41 µM (active) and the Potency [10] was 13.3 µM (active). The Potency [3] was 16.8 µM (active), the Potency [7] was “inactive” and the Potency [8] was “inactive”. The Potency [4] was “inactive”.
In the case of `Nc1c2ccccc2nc2ccccc12`, the Potency [1] is reported as “inactive”, the Potency [6] is reported as 4.79 µM (active) and the Potency [7] is reported as “inactive”. For the same compound, the Potency [4] was 23.9 µM (active).
For `O=S1(=O)CC(Cl)(Cl)C(Cl)(Cl)C1`, the Potency [1] was 27.3 µM (active), the Potency [2] was 6.86 µM (active) and the Potency [3] was 12.2 µM (active). The Potency [9] was “inactive” and the Potency [5] was “inactive”.
In the case of `CCN(C(=O)N(CC)c1ccccc1)c1ccccc1`, the Potency [1] is reported as “inactive”, the Potency [2] is reported as 30.6 µM (active) and the Potency [10] is reported as “inactive”. The Potency [3] was “inactive”, the Potency [7] was “inactive” and the Potency [4] was “inactive”. The Potency [9] was “inactive” and the Potency [5] was “inactive”.
With `Nc1cc(C(F)(F)F)ccc1S` the Potency [1] was “inactive”, the Potency [6] was “inactive” and the Potency [7] was “inactive”. The Potency [8] was “inactive”, the Potency [4] was “inactive” and the Potency [9] was “inactive”. The Potency [5] was “inactive”.
In the case of `CN1CCN(CCC(=O)N2c3ccccc3Sc3ccc(C(F)(F)F)cc32)CC1`, the Potency [1] is reported as “inactive”, the Potency [2] is reported as 26.6 µM (active) and the Potency [10] is reported as 18.8 µM (active). The Potency [3] was 23.7 µM (active), the Potency [7] was “inactive” and the Potency [8] was “inactive”. The Potency [4] was “inactive”, the Potency [9] was “inactive” and the Potency [5] was “inactive”.
With `Cc1ccc2oc(CN(Cc3ccccc3)C(=O)Nc3c(F)cc(F)cc3F)c(-c3ccc(Cl)cc3)c2c1` the Potency [1] was “inactive”, the Potency [6] was “inactive” and the Potency [7] was “inactive”. The Potency [4] was “inactive”, the Potency [9] was “inactive” and the Potency [5] was “inactive”.
In the case of `CC(=O)N1CCN(c2ccc(OC[C@H]3CO[C@](Cn4ccnc4)(c4ccc(Cl)cc4Cl)O3)cc2)CC1`, the Potency [1] is reported as 61.1 µM (active), the Potency [2] is reported as 13.7 µM (active) and the Potency [3] is reported as 30.6 µM (active). For the same compound, the Potency [4] was “inactive”.
For `CC(C)C(C)(C)C(C)(C)C(C)(C)S`, the Potency [1] was “inactive”, the Potency [6] was “inactive” and the Potency [7] was “inactive”. The Potency [8] was “inactive”, the Potency [4] was “inactive” and the Potency [9] was “inactive”. The Potency [5] was “inactive”.
For `CS(=O)(=O)CCNCc1ccc(-c2ccc3ncnc(Nc4ccc(OCc5cccc(F)c5)c(Cl)c4)c3c2)o1`, the Potency [1] was “inactive”, the Potency [2] was 7.5 µM (active) and the Potency [10] was 18.8 µM (active). For the same compound, the Potency [7] was “inactive”, the Potency [8] was “inactive” and the Potency [9] was “inactive”. The Potency [5] was “inactive”.
For `CCCC/C=C/CCCCO`, the Potency [1] was “inactive”, the Potency [2] was “inactive” and the Potency [3] was “inactive”. For the same compound, the Potency [7] was “inactive”, the Potency [8] was “inactive” and the Potency [4] was “inactive”. For the same compound, the Potency [9] was “inactive” and the Potency [5] was “inactive”.
In the case of `CC(C)OC(=O)c1cc2c(OCC(O)CNC(C)(C)C)cccc2[nH]1` (stereo not drawn), the Potency [1] is reported as “inactive”, the Potency [6] is reported as “inactive” and the Potency [7] is reported as “inactive”. The Potency [8] was “inactive”, the Potency [4] was “inactive” and the Potency [9] was “inactive”. For the same compound, the Potency [5] was “inactive”.
For `[Cl][Bi]([Cl])([c]1ccccc1)([c]1ccccc1)[c]1ccccc1`, the Potency [1] was 24.2 µM (active), the Potency [10] was 3.05 µM (active) and the Potency [3] was 1.71 µM (active).
With `S=c1[nH]c2ccccc2s1` the Potency [1] was “inactive”, the Potency [6] was “inactive” and the Potency [7] was “inactive”. The Potency [8] was “inactive”, the Potency [4] was “inactive” and the Potency [9] was “inactive”. The Potency [5] was “inactive”.
With `Oc1ccc2cc(SSc3ccc4cc(O)ccc4c3)ccc2c1` the Potency [1] was “inactive”, the Potency [2] was 30.7 µM (active) and 48.6 µM (active) and the Potency [7] was “inactive”. For the same compound, the Potency [8] was “inactive”, the Potency [4] was “inactive” and the Potency [9] was “inactive”. The Potency [5] was “inactive”.
With `Oc1ccc(Cl)cc1Sc1cc(Cl)ccc1O` the Potency [1] was 29.8 µM (active), the Potency [2] was 7.68 µM (active) and 9.44 µM (active) and the Potency [10] was 54.4 µM (active). The Potency [3] was “inactive”, the Potency [7] was “inactive” and the Potency [8] was “inactive”. The Potency [4] was “inactive”.
For `CCC(C)Nc1ccc(NC(C)CC)cc1` (stereo not drawn), the Potency [1] was 17.6 µM (active), the Potency [2] was 55.5 µM (active) and the Potency [7] was 25 µM (active). For the same compound, the Potency [8] was 39.7 µM (active), the Potency [9] was “inactive” and the Potency [5] was “inactive”.
For `Nc1ccc(N)c2ccccc12`, the Potency [1] was 30.6 µM (active), the Potency [2] was 54.4 µM (active) and the Potency [3] was “inactive”. For the same compound, the Potency [9] was “inactive” and the Potency [5] was “inactive”.
For `CC1=C(/C=C/C(C)=C/C=C/C(C)=C/C=O)C(C)(C)CCC1`, the Potency [1] was 60.8 µM (active), the Potency [2] was 54.2 µM (active) and the Potency [10] was 68.2 µM (active). For the same compound, the Potency [4] was “inactive”, the Potency [9] was “inactive” and the Potency [5] was “inactive”.
